Active and inactive are the calls of the source. The calls were made as follows: active = hit-call score of the fitted dose curve at least 0.9, where 1 is the maximum; inactive = score below 0.9.

Assay [1] in a line: BSK_3C_SRB: Viability Assessment in the BioMAP Diversity Plus: 3C Assay (AID 2283023).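 Also: fitted both ways against DMSO so a hit may be signal rise or drop.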 Conditions: primary human endothelial cells (HUVEC). In a few lines:
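Human umbilical vein endothelial cells in the 3C system, treated 24 h. Total protein measured by 0.1% sulforhodamine B staining after 10% TCA fixation, read at 560 nm; bidirectional fit versus DMSO.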

Read-out in assay [2]: Matrix Metallopeptidase 1 (MMP1), MMP1 (gene 4312)
Kind of assay: BSK_BE3C_MMP1: BioMAP Diversity Plus: BE3C Assay for Matrix Metallopeptidase 1 (MMP1) Biomarker Activity (AID 2283024). Conditions: primary human bronchial epithelial cells; actives raise or lower the signal. In a few lines: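 In this multiplexed primary-cell system, human bronchial epithelium received chemicals for 24 h before an ELISA for MMP1. Values reflect bidirectional fits normalised to the DMSO baseline.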

A short description of assay [3]: BSK_3C_Vis: BioMAP Diversity Plus: 3C Assay for Morphology Visualization (AID 2283025).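 Also: light microscopy image of cell morphology used as background control; fitted both ways so gain or loss versus DMSO counts.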 Conditions: primary human endothelial cells (HUVEC). In outline: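 Light-microscopy morphology readout, 24 h exposure, human primary umbilical vein endothelium; analysed relative to DMSO with bidirectional fitting.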
Read-out in assay [4]: Pselectin, SELP (gene 6403)
The experiment in a line: BSK_4H_Pselectin: BioMAP Diversity Plus: 4H Assay for Pselectin Biomarker Activity (AID 2283026). Conditions: primary human endothelial cells (HUVEC); actives raise or lower the signal. In outline:
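Bidirectional fits against DMSO gave the endpoint. Cells: primary human umbilical vein endothelium, chemical-treated for 24 h before ELISA detection of P-selectin.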

The nature of assay [5]: BSK_4H_SRB: Viability Assessment in the BioMAP Diversity Plus: 4H Assay (AID 2283027).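 Also: cells exposed to compound for 24 h before staining.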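 As to AC50: curves fitted both ways versus DMSO so AC50 may be loss or gain.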 Conditions: primary human endothelial cells (HUVEC). In a few lines:
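Cytotoxicity read-out in primary human endothelial cells: after 24 h compound exposure, cells were TCA-fixed (10%), stained with 0.1% SRB and absorbance taken at 560 nm. Values fitted in both directions relative to DMSO.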

Assay [6] in a line: BSK_BE3C_SRB: Viability Assessment in the BioMAP Diversity Plus: BE3C Assay (AID 2283028).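 As to AC50: fitted both ways so AC50 may mark signal gain or loss versus DMSO.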 Conditions: primary human bronchial epithelial cells. In outline:
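Human bronchial epithelial primary cells in confluent culture, 24 h after chemical dosing; total protein by 0.1% SRB staining after 10% TCA fixation, read at 560 nm. Bidirectional fitting versus DMSO baseline.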

Read-out in assay [7]: Thrombomodulin, THBD (gene 7056)
Kind of assay: BSK_3C_Thrombomodulin: BioMAP Diversity Plus: 3C Assay for Thrombomodulin Biomarker Activity (AID 2283029). Conditions: primary human endothelial cells (HUVEC); actives raise or lower the signal. In a few lines: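 In a multiplexed primary-cell system, human umbilical vein endothelium received chemical and was assayed 24 h later for thrombomodulin by ELISA. Parallel cultures were SRB-stained (0.1% SRB after 10% TCA fixation, read at 560 nm) to flag cytotoxicity.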

Read-out in assay [8]: Urokinase-type plasminogen activator receptor (uPAR), PLAUR (gene 5329)
The experiment in a line: BSK_4H_uPAR: BioMAP Diversity Plus: 4H Assay for Urokinase-type plasminogen activator receptor (uPAR) Biomarker Activity (AID 2283030). Conditions: primary human endothelial cells (HUVEC); actives raise or lower the signal. In a few lines: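 Human umbilical vein endothelial cells in the 4H system, 24 h after chemical dosing. Cell-surface uPAR measured by ELISA, fitted in both directions versus DMSO; cytotoxicity checked by SRB total protein in parallel cultures.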

Read-out in assay [9]: Vascular endothelial growth factor receptor 2 (Homo sapiens) (UniProt P35968)
The experiment in a line: BSK_4H_VEGFRII: BioMAP Diversity Plus: 4H Assay for Vascular endothelial growth factor receptor 2 (VEGFR2) Biomarker Activity (AID 2283031).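 As to AC50: cell-surface VEGFR2 protein level quantified by ELISA.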 Conditions: primary human endothelial cells (HUVEC); actives raise or lower the signal. In a few lines:
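Primary human umbilical vein endothelial cells (4H system), 24 h exposure; cell-surface VEGFR2 measured by ELISA. Bidirectional fitting versus DMSO; cytotoxicity checked in parallel by SRB total-protein staining.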

Read-out in assay [10]: Human Leukocyte Antigen - DR isotype (HLADR), HLA-DRA (gene 3122)
The experiment in a line: BSK_BE3C_HLADR: BioMAP Diversity Plus: BE3C Assay for Human Leukocyte Antigen - DR isotype (HLADR) Biomarker Activity (AID 2283032). Conditions: primary human bronchial epithelial cells; actives raise or lower the signal. In a few lines: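 BioMAP BE3C format: human bronchial epithelium, 24 h compound treatment, ELISA detection of HLA-DR, with bidirectional analysis relative to DMSO.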

As to `O=C1C=CC(=O)c2ccccc21`, the concentration at half-maximal activity (AC50) in assay [1] was 4.92 µM (active); in assay [2], 5.57 µM (active); in assay [3] it was 4.06 µM (active); in assay [4], 1.62 µM (active); in assay [5], 2.55 µM (active); in assay [6], 3.8 µM (active). For the same compound, the half-maximal activity concentration (AC50) in assay [8] was 1.99 µM (active); in assay [9], 5.18 µM (active); in assay [10], 3.32 µM (active). Besides, the outcome in assay [7] was inactive.
Regarding `Oc1cccc(-c2ccccc2)c1`, the AC50 in [1] was 20 µM (active); in assay [3] it was 38.9 µM (active); in assay [5], 20 µM (active). Also, the result in assay [2], in assay [4], in assay [6], in assay [7], in assay [8] and in [10] was inactive.
For the compound `CC(C)N(C(=O)CCl)c1ccccc1`, the AC50 was 20 µM (active) in assay [1]; 16.8 µM (active) in [4]; 24.5 µM (active) in [5]; 29.9 µM (active) in assay [6]; 35.1 µM (active) in assay [8]; 20 µM (active) in assay [10]. Moreover, the result in assay [2], in assay [7] and in assay [9] was inactive.
In the case of `CC(C)O.CC(C)O.OCCN(CCO)CCO.OCCN(CCO)CCO.[Ti]`, the result in assay [1], in assay [2], in assay [4], in assay [5], in assay [6] and in assay [7] was inactive. Also, the result in assay [8] and in [10] was inactive.
On to `O=S(=O)(C(Cl)(Cl)Cl)C(Cl)(Cl)Cl`, for which the AC50 in [1] was 1.12 µM (active); in assay [2] it was 7.31 µM (active); in [4], 1.1 µM (active); in assay [5] it was 0.932 µM (active); in [6], 4.45 µM (active); in [7] it was 10.1 µM (active). Moreover, the AC50 in assay [8] is 1.45 µM (active); in assay [9], 0.327 µM (active); in [10], 3.17 µM (active).
Regarding `O=S(=O)(c1ccc(Cl)cc1)c1cc(Cl)c(Cl)cc1Cl`, the half-maximal activity concentration (AC50) in [1] is 5.42 µM (active). The outcome in assay [2], in [4], in assay [5], in [6], in [7] and in assay [8] was inactive. The outcome in [10] was inactive.
Take `CC(C)(C)c1cc([N+](=O)[O-])cc(C(C)(C)C)c1O`: the results for the AC50 in assay [1], in [5] and in [7] were 0.815 µM (active), 0.0719 µM (active) and 0.0473 µM (active), respectively. Besides, the outcome in assay [2], in [4], in assay [6], in assay [8] and in assay [10] was inactive.
As to `N#Cc1cccnc1`, the outcome in assay [1], in assay [2], in assay [4], in assay [5], in assay [6] and in assay [7] was inactive. For the same compound, the outcome in [8] and in [10] was inactive.
Turning to `CCOC(=O)CCN(SN(C)C(=O)Oc1cccc2c1OC(C)(C)C2)C(C)C`, the result in assay [1], in assay [2], in assay [5], in [6], in assay [7] and in [8] was inactive. Further, the outcome in assay [10] was inactive. The AC50 in assay [4] was 23.2 µM (active).
For `CCCCCCCCCCCCN(C)C`, in assay [1], the AC50 was 20 µM (active). For the same compound, the result in assay [2], in assay [4], in assay [5], in assay [6], in assay [7] and in assay [8] was inactive. The result in assay [10] was inactive.
For `CCOC(=O)C(SP(=S)(OC)OC)c1ccccc1` (centres undefined), the AC50 in assay [1] is 32.6 µM (active); in assay [4], 20 µM (active); in assay [5] it was 29.5 µM (active); in assay [8] it was 20 µM (active). The outcome in assay [2], in assay [6], in [7] and in assay [10] was inactive.
Consider `CCOP(=S)(OCC)SCS(=O)(=O)C(C)(C)C`, for which the outcome in assay [1], in [2], in assay [4], in assay [5], in assay [6] and in [7] was inactive. Further, the result in assay [8] and in [10] was inactive.
On to `N#CCCC(Br)(C#N)CBr` (centres undefined), for which the concentration at half-maximal activity (AC50) was 5.06 µM (active) in [1]; 20 µM (active) in [2]; 6.62 µM (active) in [4]; 6.36 µM (active) in [5]; 20 µM (active) in [6]; 8.75 µM (active) in [8]. Also, the AC50 in assay [10] is 27.9 µM (active). In addition, the result in assay [7] was inactive.
On to `Cc1cc(C(C)(C)c2ccc(O)c(C)c2)ccc1O`, for which the AC50 was 17 µM (active) in assay [1]; 17.7 µM (active) in assay [4]; 14.3 µM (active) in assay [5]; 15.3 µM (active) in assay [8]; 10 µM (active) in assay [10]. The result in [2], in assay [6] and in assay [7] was inactive.
Turning to `CC(C)(COCC1CO1)COCC1CO1` (centres undefined), the outcome in assay [1], in assay [2], in assay [4], in assay [5], in assay [6] and in [7] was inactive. Moreover, the result in assay [8] and in [10] was inactive.
Consider `Cc1cccc(OP(=O)(Oc2cccc(C)c2)Oc2cccc(C)c2)c1`, for which the outcome in [1], in assay [2], in assay [4], in assay [5], in assay [6] and in assay [8] was inactive. The outcome in assay [10] was inactive. Moreover, the AC50 in assay [7] was 0.14 µM (active).
Regarding `Oc1ccc(Cc2ccc(O)cc2)cc1`, the outcome in assay [1], in [2], in assay [4], in assay [5], in assay [6] and in assay [7] was inactive. The outcome in [8] and in [10] was inactive.
Take `Nc1c(Oc2ccccc2)cc(O)c2c1C(=O)c1ccccc1C2=O`: the outcome in assay [1], in assay [4], in [5], in assay [6], in assay [7] and in [8] was inactive. For the same compound, the result in assay [10] was inactive. Moreover, the concentration at half-maximal activity (AC50) in assay [2] was 5.87 µM (active).

The values are drawn from PubChem BioAssay (EPA / NIEHS).
